Our source for the z-score and composite z-score values is PubChem BioAssay.

The nature of experiment [1]: optical density shifts of acrAB sulA E. coli – strain DRC41, OD650, 48 h, E. coli filamentation inducer project, primary screen (AID 1152).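 Also: E. coli MC1000 strain DRC41 lacking acrAB efflux pump and sulA.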 The note with it: higher = more signal, called active from +8 up or from −8 down.
A short description of experiment [2]: probe aLefty1 binding on compound microarray – biochemical, small-molecule microarray, 635/667 nm fluorescence, primary screen (AID 1153).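 Also: score merges spot fluorescence with signal-to-noise ratio from the scanned slide images.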 The note with it: higher = more signal.
Experiment [3] in a line: plasmodial surface anion channel blockers, osmotic lysis – cell-based, P. falciparum Indochina, OD700, 1 h, primary screen (AID 1154). The note with it: P. falciparum Indochina infected RBC osmotic lysis, higher = more signal, called active from +8 up or from −8 down.
The nature of experiment [4]: plasmodial surface anion channel blockers, osmotic lysis – cell-based, P. falciparum Indochina, OD700, 2 h, primary screen (AID 1155).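 Also: lysis reports solute entry through the parasite surface anion channel PSAC.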 The note with it: P. falciparum Indochina infected erythrocytes, higher = more signal, called active from +8 up or from −8 down.
Experiment [5] can be described thus: changes in parasitized red cell lysis, either direction – P. falciparum Indochina, OD700, 3 h, PSAC antagonist project, primary screen (AID 1156). The note with it: P. falciparum-infected erythrocytes, osmotic lysis, higher = more signal, called active from +8 up or from −8 down.
A short description of experiment [6]: plasmodial surface anion channel blockers, osmotic lysis – cell-based, P. falciparum Indochina, OD700, 18 h, primary screen (AID 1157). The note with it: P. falciparum Indochina infected erythrocytes, osmotic lysis OD700, 18 h; higher = more signal, called active from +8 up or from −8 down.
Experiment [7] is described as follows: S6 kinase pathway phospho-S6 level changes – cell-based, A549, cytoblot, luminescence, serum-stimulated, primary screen (AID 1158).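 Also: serum-stimulated A549 lung adenocarcinoma cells; signal is phosphorylated S6 detected by cytoblot immunostaining with HRP secondary.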 The note with it: 5 h, higher = more signal.
The target in experiment [8] is NADPH oxidase 2 (Homo sapiens) (UniProt P04839). Put plainly: compounds shifting NOX2 Amplex Red fluorescence – cell-based, HEK293-NOX2, PMA-stimulated, NOX inhibitor project, primary screen (AID 1159). Also: test concentration not given here. The note with it: 45 min, higher = more signal, called active from +8 up or from −8 down.
Experiment [9] concerns the target NADPH oxidase 4 (Homo sapiens) (UniProt Q9NPH5). Nature of the experiment: compounds shifting NOX4 Amplex Red fluorescence – cell-based, HEK293-NOX4, tetracycline-induced, NOX inhibitor project, primary screen (AID 1160). The note with it: HEK293-NOX4, Amplex Red H2O2 fluorescence, 45 min; higher = more signal, called active from +8 up or from −8 down.
Experiment [10] deals with NADPH oxidase 5 (Homo sapiens) (UniProt Q96PH1). Put plainly: compounds shifting NOX5 Amplex Red fluorescence – cell-based, HEK293-NOX5, NOX inhibitor project, primary screen (AID 1161). The note with it: HEK293-NOX5, ionomycin, 45 min, higher = more signal.
Experiment [11] is described as follows: compound effects on lung adenocarcinoma cell viability – A549, calcein-AM fluorescence, 48 h, basal, profiling panel (AID 1162). Also: test concentration not given here. The note with it: higher = more signal.
Experiment [12] in a line: compound effects on differentiated 3T3-L1 adipocyte viability – cell-based, 3T3-L1 adipocytes, calcein-AM fluorescence, 48 h, basal, profiling panel (AID 1163). Also: test concentration not given here. The note with it: 3T3-L1 adipocytes viability, higher = more signal.
Experiment [13] is described as follows: compound effects on hepatocellular carcinoma cell viability – HepG2, calcein-AM fluorescence, 48 h, basal, profiling panel (AID 1164). Also: test concentration not given here. The note with it: higher = more signal.
Experiment [14] can be described thus: compound effects on multiple myeloma cell viability – MM1S, calcein-AM fluorescence, 48 h, basal, profiling panel (AID 1165).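 Also: viability of MM1S multiple myeloma cells under basal unstimulated conditions; test concentration not given here.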 The note with it: higher = more signal.
Experiment [15] can be described thus: calcein-AM signal in unstimulated myeloma cells – cell-based, calcein-AM fluorescence, 48 h, PK04 Diversity Set, profiling panel (AID 1166).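 Also: cells grown under basal conditions without added stimulus; test concentration not given here.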 The note with it: RPMI8226 myeloma viability, higher = more signal.
A short description of experiment [16]: JC-1 mitochondrial signal, unstimulated HepG2 cells – cell-based, JC-1 fluorescence, 24 h, 100 nL compound, profiling panel (AID 1167). Also: test concentration not given here. The note with it: HepG2 mitochondrial potential, higher = more signal.
Experiment [17] in a line: JC-1 mitochondrial signal, unstimulated adipocytes – cell-based, JC-1 fluorescence, 3T3-L1 adipocytes, 24 h, 100 nL compound, profiling panel (AID 1168). Also: test concentration not given here. The note with it: JC-1 mitochondrial fluorescence, higher = more signal, called active from +8 up or from −8 down.
Experiment [18] can be described thus: JC-1 mitochondrial signal, unstimulated myeloma cells – cell-based, JC-1 fluorescence, RPMI8226, 24 h, 100 nL compound, profiling panel (AID 1169). Also: test concentration not given here. The note with it: JC-1 mitochondrial potential fluorescence, higher = more signal.
Experiment [19] can be described thus: JC-1 mitochondrial signal, unstimulated MM1S myeloma – cell-based, JC-1 fluorescence, 24 h, 100 nL compound, profiling panel (AID 1170). Also: test concentration not given here. The note with it: MM1S mitochondrial potential, higher = more signal.
Experiment [20] is described as follows: resazurin metabolic signal in A549 cells – cell-based, resazurin fluorescence, 24 h, PK04 Diversity Set, profiling panel (AID 1171). Also: test concentration not given here. The note with it: A549 viability, higher = more signal, called active from +8 up or from −8 down.

The source made the active and inactive calls.

NADPH oxidase 4 (Homo sapiens), sequence (Q9NPH5 whole entry, looked up): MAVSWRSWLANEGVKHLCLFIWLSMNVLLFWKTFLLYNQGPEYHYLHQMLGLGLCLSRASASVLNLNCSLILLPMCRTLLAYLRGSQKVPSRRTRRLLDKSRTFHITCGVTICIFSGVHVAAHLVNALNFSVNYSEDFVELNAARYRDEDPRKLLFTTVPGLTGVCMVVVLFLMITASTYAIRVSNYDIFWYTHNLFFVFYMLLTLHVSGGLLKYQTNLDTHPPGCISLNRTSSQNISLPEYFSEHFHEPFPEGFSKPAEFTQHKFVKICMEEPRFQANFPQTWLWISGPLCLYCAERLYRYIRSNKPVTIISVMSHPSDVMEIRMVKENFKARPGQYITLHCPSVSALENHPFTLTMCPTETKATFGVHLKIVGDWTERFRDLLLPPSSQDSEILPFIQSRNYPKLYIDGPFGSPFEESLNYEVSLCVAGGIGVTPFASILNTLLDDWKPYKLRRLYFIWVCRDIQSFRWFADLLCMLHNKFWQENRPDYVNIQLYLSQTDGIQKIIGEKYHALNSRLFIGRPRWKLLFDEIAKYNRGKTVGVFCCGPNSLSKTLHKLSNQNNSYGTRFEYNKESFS
NADPH oxidase 2 (Homo sapiens), sequence (P04839 whole entry, looked up): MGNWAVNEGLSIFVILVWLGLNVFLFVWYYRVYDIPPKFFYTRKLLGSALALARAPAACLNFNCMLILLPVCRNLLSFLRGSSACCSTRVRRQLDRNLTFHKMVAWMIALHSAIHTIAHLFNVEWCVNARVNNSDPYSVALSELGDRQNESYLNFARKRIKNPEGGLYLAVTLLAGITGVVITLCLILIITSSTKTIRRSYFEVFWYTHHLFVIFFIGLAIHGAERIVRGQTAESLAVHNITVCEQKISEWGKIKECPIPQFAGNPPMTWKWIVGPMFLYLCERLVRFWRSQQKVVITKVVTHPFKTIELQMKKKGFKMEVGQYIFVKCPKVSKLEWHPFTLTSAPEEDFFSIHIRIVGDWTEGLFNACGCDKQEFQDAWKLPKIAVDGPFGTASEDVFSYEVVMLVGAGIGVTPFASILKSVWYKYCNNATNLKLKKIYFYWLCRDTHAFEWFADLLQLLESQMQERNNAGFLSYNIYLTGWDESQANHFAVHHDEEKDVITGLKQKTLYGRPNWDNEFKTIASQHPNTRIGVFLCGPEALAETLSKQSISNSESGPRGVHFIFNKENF
NADPH oxidase 5 (Homo sapiens), sequence (Q96PH1 whole entry, looked up): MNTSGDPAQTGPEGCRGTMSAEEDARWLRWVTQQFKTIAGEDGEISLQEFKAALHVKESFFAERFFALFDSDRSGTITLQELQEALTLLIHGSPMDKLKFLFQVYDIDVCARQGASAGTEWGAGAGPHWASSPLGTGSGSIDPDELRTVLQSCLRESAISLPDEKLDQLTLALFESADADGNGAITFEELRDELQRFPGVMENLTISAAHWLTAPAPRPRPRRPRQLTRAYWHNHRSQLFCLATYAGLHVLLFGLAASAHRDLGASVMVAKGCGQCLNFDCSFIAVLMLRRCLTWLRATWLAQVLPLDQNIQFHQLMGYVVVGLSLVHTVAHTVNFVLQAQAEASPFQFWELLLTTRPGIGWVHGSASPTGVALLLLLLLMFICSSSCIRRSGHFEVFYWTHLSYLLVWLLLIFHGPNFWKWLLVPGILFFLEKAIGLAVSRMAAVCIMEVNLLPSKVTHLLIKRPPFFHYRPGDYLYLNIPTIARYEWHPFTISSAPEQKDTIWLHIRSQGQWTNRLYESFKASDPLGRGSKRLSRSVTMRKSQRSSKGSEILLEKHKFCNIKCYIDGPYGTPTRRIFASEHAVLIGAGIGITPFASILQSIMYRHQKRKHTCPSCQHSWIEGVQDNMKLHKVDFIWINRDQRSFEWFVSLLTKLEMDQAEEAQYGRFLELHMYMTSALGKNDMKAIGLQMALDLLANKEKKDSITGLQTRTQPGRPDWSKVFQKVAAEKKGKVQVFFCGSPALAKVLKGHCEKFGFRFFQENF

Turning to `C[N+](C)(C)CCCC[C@@H]1NC(=O)[C@H]2C[C@@H](C(=O)NCCCCCCNC(=O)CS)[C@@H](c3ccc(O)cc3)N2C1=O`, the z-score in [1] is -0.265 (inactive); in experiment [3] it was 1.24 (inactive); in [4] it was 0.193 (inactive); in [5], 1.12 (inactive); in [6], 0.0061 (inactive); in experiment [7], -0.409. The z-score in experiment [8] is 0.518 (inactive); in [9], 0.507 (inactive); in experiment [10], 0.936; in experiment [11], -0.293; in [12], -0.267; in [13] it was -0.838. Also, the z-score in experiment [14] was -0.414; in [15], 0.498; in experiment [16] it was -1.66; in experiment [17], -0.564 (inactive); in experiment [18], 0.164; in experiment [19], -0.0762. Also, the z-score in experiment [20] is -0.657 (inactive). Also, the composite z-score in experiment [2] was -0.299.
Turning to `CC[C@@H]1C=C(C(=O)O)[C@H](c2cccc3ccccc23)N1S(=O)(=O)c1ccc(C)cc1`, the z-score is -0.453 (inactive) in experiment [1]; 1.26 (inactive) in experiment [3]; 1.2 (inactive) in [4]; -0.129 (inactive) in [5]; 0.708 (inactive) in experiment [6]; -0.769 in experiment [7]. Further, the z-score was 0.338 (inactive) in [8]; -0.931 (inactive) in experiment [9]; 0.133 in experiment [10]; -1.17 in experiment [11]; -0.101 in experiment [12]; 0.338 in experiment [13]. The z-score is -0.585 in experiment [14]; -0.392 in experiment [15]; -0.384 in experiment [16]; 0.291 (inactive) in experiment [17]; 1.17 in experiment [18]; -1.16 in experiment [19]. In addition, in [20], the z-score is -0.376 (inactive). The composite z-score in experiment [2] was found to be 0.0774.
For `C=CCC(OC(C)=O)[C@@H]1[C@@H](N(Cc2ccc(-c3cccc(C(F)(F)F)c3)o2)C(=O)Cc2ccc(OC)cc2)c2cc(OCCCO)ccc2N1C(=O)c1ccc2ccccc2c1` (stereo not given in full), the z-score in experiment [1] is 0.0395 (inactive); in [3] it was 1.35 (inactive); in experiment [4], 1.01 (inactive); in experiment [5], 2.68 (inactive); in experiment [6] it was 0.898 (inactive); in [7], 0.388. Also, the z-score in experiment [8] is -2.68 (inactive); in [9], -1.99 (inactive); in experiment [10], -1.9; in experiment [11], -0.138; in experiment [12], 1.13; in experiment [13], -0.589. The z-score in experiment [14] is 0.269; in experiment [15], -0.738; in experiment [16], 2.15; in experiment [17], -0.75 (inactive); in experiment [18], -0.442; in experiment [19], 0.675. For the same molecule, the z-score in experiment [20] is -0.186 (inactive). The molecule also had a composite z-score in experiment [2] of 0.0191.
As to `COC(=O)C(CC#Cc1ccc2c(c1)[C@]1(C(=O)N2)[C@H](c2ccccc2OCCO)N2[C@H](c3ccccc3)[C@H](c3ccccc3)OC(=O)[C@H]2[C@@H]1C(N)=O)C(=O)OC`, the z-score was 0.793 (inactive) in experiment [1]; 7.57 (inactive) in experiment [3]; 2.02 (inactive) in experiment [4]; 1.44 (inactive) in experiment [5]; 1.2 (inactive) in experiment [6]; -0.0528 in experiment [7]. The z-score in experiment [8] was 2.12 (inactive); in experiment [9], 0.696 (inactive); in experiment [10] it was 1.51; in [11], -0.387; in experiment [12], 0.395; in experiment [13] it was -4.39. The z-score in experiment [14] was -3.38; in experiment [15], -4.56; in experiment [16], -2.46; in [17], 3.28 (inactive); in [18] it was -1.18; in experiment [19] it was -2.09. Also, in experiment [20], the z-score is -1.01 (inactive). The molecule further yielded a composite z-score in experiment [2] of 1.81.
For `COCC(=C=CC[C@H](O)c1cccc(OCCO)c1)C[C@H](O)c1cc(Cl)cc(Cl)c1O`, the z-score is 0.652 (inactive) in experiment [1]; 22.1 (active) in experiment [3]; 5.78 (inactive) in experiment [4]; 0.658 (inactive) in [5]; 1.21 (inactive) in [6]; 0.232 in [7]. The z-score in experiment [8] was -0.707 (inactive); in experiment [9], -0.429 (inactive); in experiment [10] it was -1.25; in experiment [11], 0.593; in experiment [12], -0.317; in experiment [13], 0.956. Besides, the z-score is -0.967 in [14]; -0.193 in experiment [15]; 0.277 in [16]; 0.86 (inactive) in [17]; 0.262 in experiment [18]; -0.931 in experiment [19]. Further, the z-score in experiment [20] was 0.627 (inactive). The same molecule displayed a composite z-score in experiment [2] of 0.0012.
